Source: PubChem (National Center for Advancing Translational Sciences (NCATS))
Most compounds without a hit are left out; they make up all but 17% or so of the library.
TDP1 cell CPT: DT40-hTDP1 cell growth loss with CPT; chicken DT40 Tdp1-/-;hTDP1 cells + 20 nM CPT, ATP luminescence, 48 h; Potency, µM (top dose mostly 46.2 µM), for inactives: at the top dose activity change, negative = growth inhibition, actives largely listed as inhibitors; hit rate 12% among 420,000; AID 686979; also: % is scaled to controls: 0 for no effect and ±100 for the full control effect; nearly all actives have a fitted effect of over 55% in size
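Chicken DT40 Tdp1-/- cells complemented with human TDP1, 400 cells/well, exposed to compounds plus 20 nM camptothecin for at least 48 h at 37 C; viability read as ATP content by CellTiter-Glo luminescence.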
HT1080 IDH1KD tx: toxicity to HT-1080 IDH1 knockdown cells (counter line). AID 686971. HT-1080 IDH1 knockdown viability, ATP luminescence, 48 h. hit rate 2% among 360,000. Potency, µM (doses to about 46.1 µM), without a hit: at the highest dose activity, negative = toxicity, actives largely listed as cytotoxic;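 also: 0% = DMSO wells and -100% = cell-free medium wells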
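After a 2 h attachment period, IDH1KD HT-1080 cells took pin-transferred compound for 48 h at 37 °C; ATP-based luminescence after 10 min room-temperature reagent incubation reported viability.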
HepG2 viability: counter-screen for TGF-b inhibitors: cytotoxicity in HepG2 cells; HepG2 CAGA-GFP viability, ATP luminescence, 18 h; Potency, µM (highest dose often 46.1 µM), for the others: at the highest dose activity change, negative = cytotoxicity, usual class: cytotoxic; hit rate 0.76% among 410,000; AID 588856
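HepG2 CAGA-GFP cells (1000/well, DMEM with 1% FBS) received compound, then TGF-beta at 500 pg/mL final, and were incubated 18 hours at 37 degrees C. Viability was read by CellTiter-Glo luminescence. Media-only wells were set as complete cell-killing and DMSO as no toxicity.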
TGFb SMAD3 inh: inhibitors of TGF-b signaling; HepG2 CAGA-GFP TGF-b/SMAD3 reporter, GFP fluorescence, 18 h; TGF-beta stimulated, 500 pg/mL final; Potency, µM (series often up to 46.1 µM), for the others: top-dose activity, negative = inhibition, hits mostly inhibitors; hit rate 1.2% among 410,000; AID 588855; also: % is scaled to controls: 0 for no effect and ±100 for the full control effect; nearly all actives have a fitted effect of over 65% in size
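Read-out: total well GFP (ex488/em500-530) summed from mean per-cell fluorescence. Cells: HEPG2 CAGA-GFP, 1% FBS DMEM, 18 h at 37 degrees C with 500 pg/mL final TGF-beta. Unstimulated wells served as the full-inhibition control; stimulated DMSO wells = 0%.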
HT1080NT lethal: kills 2HG-producing HT-1080-NT fibrosarcoma cells. HT-1080-NT fibrosarcoma viability, CellTiter-Glo ATP luminescence, 48 h. Potency, µM (doses to about 46.1 µM), inactives show top-dose activity, negative = less viability, most hits filed as cytotoxic. hit rate 1.6% among 360,000. AID 686970;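 also: NT is the 2HG producing partner of a matched IDH1 knockdown line; 0% = DMSO-treated cells and -100% = media-only wells without cells; nearly all actives have a fitted effect of over 55% in size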
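Luminescent CellTiter-Glo readout after 48 hours of compound exposure at 37 degrees C defined viability of HT-1080-NT cells. Activity was normalized to DMSO wells and cell-free media wells; concentration-response curves were fitted and assigned curve classes.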
DT40 TDP1 no CPT: qHTS for Inhibitors of human tyrosyl-DNA phosphodiesterase 1 (TDP1): qHTS in cells in absence of CPT; Potency, µM (top dose mostly 46.2 µM), without a hit: at the highest dose activity change, negative = growth inhibition, most hits filed as inhibitors; DT40 Tdp1-/- hTDP1 cells, no CPT, ATP luminescence, 48 h; AID 686978, 2013; hit rate 15% among 420,000; also: % is scaled to controls: 0 for no effect and ±100 for the full control effect; nearly all actives have a fitted effect of over 55% in size
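Chicken DT40 Tdp1-/- cells complemented with human TDP1, screened without camptothecin (DMSO vehicle only), 400 cells/well. Compounds pin-transferred, cells incubated at 37 °C for at least 48 hr. Growth read as ATP-dependent luminescence (CellTiter-Glo, 30 min at RT).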
* hit, by the source's call; [ ] = remark or other dose. Calls follow the shape of the dose curve; as a rule, active = well fitted curve in the direction sought with a large enough effect; inconclusive = small, poorly fitted or top-dose-only effect, or another doubt; inactive = no such curve, though single readings can be large; an effect the other way counts as inactive or inconclusive. Potency is read from the fitted curve at half-maximal effect.

Results for Cc1c(-c2ccccc2)c(-c2ccc(OCCN(C)C)cc2)n2ccccc12 ?
TDP1 cell CPT: inconclusive; HT1080 IDH1KD tx: -20%; HepG2 viability: -9%; TGFb SMAD3 inh: 5%; HT1080NT lethal: -7%; DT40 TDP1 no CPT: inconclusive

What do the screens show for `CCCCn1c(N)c(N(CCOC)C(=O)c2c(CC)noc2C)c(=O)[nH]c1=O`?
TDP1 cell CPT: 4%; HT1080 IDH1KD tx: 0%; HepG2 viability: -7%; TGFb SMAD3 inh: 7%; HT1080NT lethal: 1%; DT40 TDP1 no CPT: -17%

Results for Cc1cc(Br)cn2c(Cc3cccc(F)c3)c(-c3ccc(C#N)cc3)nc12 ?
TDP1 cell CPT: 18µM*; HT1080 IDH1KD tx: -22%; HT1080NT lethal: -14%; DT40 TDP1 no CPT: inconclusive

Results for COc1ccc(-c2cc(-c3ccc(OC)cc3)[nH]n2)cc1 ?
TDP1 cell CPT: inconclusive; HT1080 IDH1KD tx: inconclusive; HepG2 viability: -10%; TGFb SMAD3 inh: -13%; HT1080NT lethal: 20%; DT40 TDP1 no CPT: inconclusive

What do the screens show for `CN(CC(=O)O)Cc1oc(CO)cc(=O)c1O`?
TDP1 cell CPT: 2%; HT1080 IDH1KD tx: 12%; HepG2 viability: -12%; TGFb SMAD3 inh: 0%; HT1080NT lethal: 0%; DT40 TDP1 no CPT: -5%

Results for Cc1ccc(S(=O)(=O)Nc2ccccc2N=Cc2ccc([N+](=O)[O-])cc2[N+](=O)[O-])cc1 ?
TDP1 cell CPT: 26µM*; HT1080 IDH1KD tx: -6%; HepG2 viability: -8%; TGFb SMAD3 inh: 0%; HT1080NT lethal: 1%; DT40 TDP1 no CPT: 18µM*

How did O=C(NCc1cccnc1)C1C2C=CC(C2)C1C(=O)Nc1cccc(C(F)(F)F)c1 (stereo not drawn) do in these assays?
TDP1 cell CPT: -22%; HT1080 IDH1KD tx: 6%; HepG2 viability: -33%; TGFb SMAD3 inh: -8%; HT1080NT lethal: 12%; DT40 TDP1 no CPT: -10%

Results for O=C(CN1C(=O)/C(=C2\SC(=S)N(C3CCS(=O)(=O)C3)C2=O)c2ccccc21)Nc1ccccc1 (stereo not drawn) ?
TDP1 cell CPT: inconclusive; HT1080 IDH1KD tx: 5%; HepG2 viability: 27%; TGFb SMAD3 inh: 13%; HT1080NT lethal: -5%; DT40 TDP1 no CPT: 13µM*

What do the screens show for `CCOc1ccc(-c2cc(NC(=O)Nc3ccccc3C(F)(F)F)c(C(=O)OC)s2)cc1`?
TDP1 cell CPT: inconclusive; HepG2 viability: 4%; TGFb SMAD3 inh: -4%; DT40 TDP1 no CPT: inconclusive

How did CCOc1ccc(C2CC(c3cccc(Cl)c3)n3nc(N)nc3N2)cc1 (stereo not drawn) do in these assays?
TDP1 cell CPT: 7.3µM*; HT1080 IDH1KD tx: 3%; HepG2 viability: -19%; TGFb SMAD3 inh: 8%; HT1080NT lethal: 0%; DT40 TDP1 no CPT: 16µM*

What do the screens show for `C[C@@H]1CN([C@@H](C)CO)C(=O)Cc2cc(NS(=O)(=O)c3ccccc3)ccc2O[C@H]1CN(C)Cc1ccncc1`?
TDP1 cell CPT: -8%; HT1080 IDH1KD tx: 3%; HepG2 viability: -18%; TGFb SMAD3 inh: inconclusive; HT1080NT lethal: 1%; DT40 TDP1 no CPT: -18%

How did Cc1ccc(C(O)c2ncc(-c3ccc(F)cc3)[nH]2)c(C)c1 (stereo not drawn) do in these assays?
TDP1 cell CPT: inconclusive; HT1080 IDH1KD tx: 6%; HepG2 viability: -16%; TGFb SMAD3 inh: -3%; HT1080NT lethal: -18%; DT40 TDP1 no CPT: inconclusive

How did Cc1ccc(C)c(Cn2cnc3c(cnn3C(C)(C)C)c2=O)c1 do in these assays?
TDP1 cell CPT: -113%; HT1080 IDH1KD tx: inconclusive; HepG2 viability: -7%; TGFb SMAD3 inh: -2%; HT1080NT lethal: -12%; DT40 TDP1 no CPT: 18µM*

How did O=S(=O)(NCC1CCN(Cc2ccccc2)CC1)c1ccccc1C(F)(F)F do in these assays?
TDP1 cell CPT: 1%; HT1080 IDH1KD tx: -13%; HepG2 viability: -1%; TGFb SMAD3 inh: -3%; HT1080NT lethal: -1%; DT40 TDP1 no CPT: -9%

Results for O=C(O)c1ccc2c(=O)n3c(nc2c1)/C(=C/c1cccc(Cl)c1Cl)CCCC3 ?
TDP1 cell CPT: -2%; HT1080 IDH1KD tx: 6%; HepG2 viability: 22%; TGFb SMAD3 inh: 33%; HT1080NT lethal: 5%; DT40 TDP1 no CPT: -6%

Results for CCOc1ccc(CCNC(=O)COC(=O)c2cccs2)cc1OCC ?
TDP1 cell CPT: -28%; HT1080 IDH1KD tx: -2%; HepG2 viability: 4%; TGFb SMAD3 inh: 18%; HT1080NT lethal: -2%; DT40 TDP1 no CPT: -11%

How did COC(=O)CCC(C)C1CCC2C3C(OC(C)=O)CC4CC(O)CCC4(C)C3CC(O)C12C (stereo not drawn) do in these assays?
TDP1 cell CPT: inconclusive; HT1080 IDH1KD tx: -7%; HepG2 viability: -15%; TGFb SMAD3 inh: -8%; HT1080NT lethal: -8%; DT40 TDP1 no CPT: 16µM*

What do the screens show for `COc1ccc(Cl)cc1NC(=O)CN(C)C(=O)/C=C/c1ccco1`?
TDP1 cell CPT: -25%; HT1080 IDH1KD tx: -9%; HepG2 viability: -10%; TGFb SMAD3 inh: 1%; HT1080NT lethal: 0%; DT40 TDP1 no CPT: -20%

How did Cc1cccc(C)c1NC(=O)Cn1nc(-c2ccc(Cl)s2)ccc1=O do in these assays?
TDP1 cell CPT: 2%; HT1080 IDH1KD tx: 4%; HepG2 viability: -13%; TGFb SMAD3 inh: 0%; HT1080NT lethal: -6%; DT40 TDP1 no CPT: 11%

How did O=C(CN(C(=O)CNC(=O)c1ccco1)c1ccc(F)cc1)NC1CCCCC1 do in these assays?
TDP1 cell CPT: 7%; HT1080 IDH1KD tx: 18%; HepG2 viability: -7%; TGFb SMAD3 inh: 5%; HT1080NT lethal: 18%; DT40 TDP1 no CPT: -13%

Results for CCn1cc(/C=N/N=C2\CCC3C4CCc5cc(O)ccc5C4CC[C@]23C)c(C)n1 (stereo partly drawn) ?
TDP1 cell CPT: 16µM*; HT1080 IDH1KD tx: -2%[9.24 µM]; HepG2 viability: -37%; TGFb SMAD3 inh: 0%; HT1080NT lethal: -19%; DT40 TDP1 no CPT: 21µM*

How did Cc1ccccc1C(=O)/C(C#N)=N/Nc1c(C)n(C)n(-c2ccccc2)c1=O do in these assays?
TDP1 cell CPT: 4.6µM*; HT1080 IDH1KD tx: inconclusive; HepG2 viability: -5%; TGFb SMAD3 inh: inconclusive; HT1080NT lethal: -26%; DT40 TDP1 no CPT: 3.7µM*

Results for CC(Sc1nc2c(c(=O)[nH]1)CCCC2)C(=O)Nc1ccc(Br)cn1 (stereo not drawn) ?
TDP1 cell CPT: 23µM*; HT1080 IDH1KD tx: 8%; HepG2 viability: 8%; TGFb SMAD3 inh: 0%; HT1080NT lethal: 9%; DT40 TDP1 no CPT: 16µM*
